# Reference: PubChem BioAssay
# Calls of active or inactive are those of the source. Unless noted, how the calls were made is not given here.
# Legend:
# [1] = compound effects on lung adenocarcinoma cell viability – A549, calcein-AM fluorescence, 48 h, basal, profiling panel (AID 1162); details: higher = more signal; further: test concentration not given here
# [2] = compound effects on differentiated 3T3-L1 adipocyte viability – cell-based, 3T3-L1 adipocytes, calcein-AM fluorescence, 48 h, basal, profiling panel (AID 1163); details: 3T3-L1 adipocytes viability, higher = more signal; further: test concentration not given here
# [3] = compound effects on hepatocellular carcinoma cell viability – HepG2, calcein-AM fluorescence, 48 h, basal, profiling panel (AID 1164); details: higher = more signal; further: test concentration not given here
# [4] = compound effects on multiple myeloma cell viability – MM1S, calcein-AM fluorescence, 48 h, basal, profiling panel (AID 1165); details: higher = more signal;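 further: viability of MM1S multiple myeloma cells under basal unstimulated conditions; test concentration not given here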
# [5] = calcein-AM signal in unstimulated myeloma cells – cell-based, calcein-AM fluorescence, 48 h, PK04 Diversity Set, profiling panel (AID 1166); details: RPMI8226 myeloma viability, higher = more signal;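 further: cells grown under basal conditions without added stimulus; test concentration not given here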
# [6] = JC-1 mitochondrial signal, unstimulated HepG2 cells – cell-based, JC-1 fluorescence, 24 h, 100 nL compound, profiling panel (AID 1167); details: HepG2 mitochondrial potential, higher = more signal; further: test concentration not given here
# [7] = JC-1 mitochondrial signal, unstimulated adipocytes – cell-based, JC-1 fluorescence, 3T3-L1 adipocytes, 24 h, 100 nL compound, profiling panel (AID 1168); details: JC-1 mitochondrial fluorescence, higher = more signal, called active from +8 up or from −8 down; further: test concentration not given here
# [8] = JC-1 mitochondrial signal, unstimulated myeloma cells – cell-based, JC-1 fluorescence, RPMI8226, 24 h, 100 nL compound, profiling panel (AID 1169); details: JC-1 mitochondrial potential fluorescence, higher = more signal; further: test concentration not given here
# [9] = JC-1 mitochondrial signal, unstimulated MM1S myeloma – cell-based, JC-1 fluorescence, 24 h, 100 nL compound, profiling panel (AID 1170); details: MM1S mitochondrial potential, higher = more signal; further: test concentration not given here
# [10] = resazurin metabolic signal in A549 cells – cell-based, resazurin fluorescence, 24 h, PK04 Diversity Set, profiling panel (AID 1171); details: A549 viability, higher = more signal, called active from +8 up or from −8 down; further: test concentration not given here
# [11] = resazurin metabolic signal in HepG2 cells – cell-based, resazurin fluorescence, 24 h, PK04 Diversity Set, profiling panel (AID 1172); details: HepG2 viability, higher = more signal; further: test concentration not given here
# [12] = budding yeast growth changes without added modifier – OD600, strain BY4716, 24 h, basal condition, primary screen (AID 1173); details: S. cerevisiae BY4716 growth, OD600, 24 h; higher = more signal, called active from +8 up or from −8 down
# [13] = viability profiling in MM1S myeloma cells – cell-based, resazurin fluorescence, basal, 24 h, PK04 Diversity Set, profiling panel (AID 1174); details: higher = more signal, called active from +8 up or from −8 down; further: test concentration not given here
# [14] = biological target: Dihydroorotate dehydrogenase (quinone), mitochondrial (Plasmodium falciparum (isolate 3D7)) (UniProt Q08210); test: inhibition of P. falciparum DHODH – biochemical, C-terminal His tag, absorbance 600 nm, primary screen (AID 1175); details: PfDHODH enzyme, DCIP absorbance 600 nm; higher = more signal, called active from +8 up or from −8 down;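 further: recombinant parasite enzyme with a five histidine tag at its C terminus; test concentration not given here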
# Sequence of Dihydroorotate dehydrogenase (quinone), mitochondrial (Plasmodium falciparum (isolate 3D7)) (Q08210 whole entry, looked up): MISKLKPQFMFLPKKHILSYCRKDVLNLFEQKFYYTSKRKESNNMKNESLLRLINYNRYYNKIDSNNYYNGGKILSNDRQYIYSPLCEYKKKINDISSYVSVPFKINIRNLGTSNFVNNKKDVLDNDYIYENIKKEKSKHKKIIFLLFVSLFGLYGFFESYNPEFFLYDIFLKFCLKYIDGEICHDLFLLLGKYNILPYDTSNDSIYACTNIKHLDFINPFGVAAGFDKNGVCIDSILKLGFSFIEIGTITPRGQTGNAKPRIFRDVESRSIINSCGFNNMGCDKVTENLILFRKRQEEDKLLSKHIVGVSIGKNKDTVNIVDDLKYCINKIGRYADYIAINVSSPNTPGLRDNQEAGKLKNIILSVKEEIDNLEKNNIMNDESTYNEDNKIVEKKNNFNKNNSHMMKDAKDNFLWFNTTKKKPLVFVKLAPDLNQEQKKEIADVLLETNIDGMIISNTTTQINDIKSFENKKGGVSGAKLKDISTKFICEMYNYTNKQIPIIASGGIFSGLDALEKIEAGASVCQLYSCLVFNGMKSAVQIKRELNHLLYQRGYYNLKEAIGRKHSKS
# [15] = inhibition of PAO1 biofilm formation – strain PAO1, LB-PBS medium, absorbance 600 nm, primary screen (AID 1176); further: test concentration not given here; details: P. aeruginosa PAO1 growth/biofilm, A600, 12 h; higher = more signal
# [16] = growth modulation of vineyard yeast isolate – strain RM11-1a, OD600, basal, 24 h, primary screen (AID 1177);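 further: cultures grown under basal conditions with no added stressor; test concentration not given here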; details: S. cerevisiae RM11-1a growth, OD600, 24 h; higher = more signal, called active from +8 up or from −8 down
# [17] = growth of efflux-deficient E. coli DRC39 – strain DRC39, OD650, 24 h, E. coli filamentation inducers, primary screen (AID 1178);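 further: growth measured as culture turbidity by optical density at 650 nm; test concentration not given here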; details: E. coli DRC39 acrAB, higher = more signal, called active from +8 up or from −8 down
# [18] = growth of efflux-deficient E. coli DRC39 – strain DRC39, OD650, 48 h, E. coli filamentation inducers, primary screen (AID 1179);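 further: screen aims at cell division blockers that make cells filament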; details: E. coli DRC39 delta-acrAB growth, higher = more signal, called active from +8 up or from −8 down
# [19] = viability profiling in RPMI8226 myeloma cells – cell-based, resazurin fluorescence, basal, 24 h, PK04 Diversity Set, profiling panel (AID 1180); details: higher = more signal;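 further: RPMI8826 multiple myeloma cell line at 5000 cells per well; test concentration not given here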
# [20] = biological target: E3 ubiquitin-protein ligase XIAP (Homo sapiens) (UniProt P98170); test: small molecules binding XIAP protein – biophysical, small-molecule microarray, fluorescence 635 nm, primary screen (AID 1181); details: higher = more signal;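 further: score merges 667 nm emission and signal to noise over triplicate slides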
# Sequence of E3 ubiquitin-protein ligase XIAP (Homo sapiens) (P98170 whole entry, looked up): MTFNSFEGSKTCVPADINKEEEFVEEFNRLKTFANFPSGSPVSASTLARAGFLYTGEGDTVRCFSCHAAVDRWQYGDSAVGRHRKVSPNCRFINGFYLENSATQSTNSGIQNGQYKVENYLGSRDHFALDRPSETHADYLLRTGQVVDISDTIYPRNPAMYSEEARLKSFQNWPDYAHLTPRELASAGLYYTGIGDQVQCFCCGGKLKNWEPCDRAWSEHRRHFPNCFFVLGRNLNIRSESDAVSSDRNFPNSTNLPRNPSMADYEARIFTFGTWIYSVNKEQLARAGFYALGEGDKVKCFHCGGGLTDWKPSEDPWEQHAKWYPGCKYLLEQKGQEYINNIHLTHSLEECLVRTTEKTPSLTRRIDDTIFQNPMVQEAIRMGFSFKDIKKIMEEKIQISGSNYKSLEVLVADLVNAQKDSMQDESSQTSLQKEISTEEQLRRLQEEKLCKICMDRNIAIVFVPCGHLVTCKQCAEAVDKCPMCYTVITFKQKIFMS
Compound,z-score [1],z-score [2],z-score [3],z-score [4],z-score [5],z-score [6],z-score [7],z-score [8],z-score [9],z-score [10],z-score [11],z-score [12],z-score [13],composite z-score [14],z-score [15],z-score [16],z-score [17],z-score [18],z-score [19],composite z-score [20]
CCOC(=O)[C@@H]1CCCCN1C(=O)C(=O)OC,-0.856,-0.116,0.0129,0.143,0.13,-0.684,-0.603 (inactive),-0.0109,0.0743,-0.599 (inactive),-0.165,0.016 (inactive),-0.05 (inactive),0.0044 (inactive),-0.255 (inactive),0.245 (inactive),-0.26 (inactive),-0.253 (inactive),-0.64,0.269
C#CCN([C@@H](Cc1ccccc1)C(=O)OC)[C@@H](/C=C/C1CC1)[C@H](O)Cc1ccccc1,-1.03,-0.347,-1.38,-3.12,-2.25,0.993,-0.21 (inactive),-1.03,-1.51,2.25 (inactive),0.454,-0.0746 (inactive),1.4 (inactive),-0.371 (inactive),-0.189 (inactive),0.0421 (inactive),-0.622 (inactive),0.03 (inactive),0.659,-0.175
COC(=O)c1c(CC[C@@H](CO)NC(=O)N[C@@H](C)Cn2cc(-c3ccccn3)nn2)oc(C(C)=O)c1C(=O)OC,-0.495,0.526,-0.239,0.226,-0.858,-0.182,-0.857 (inactive),-0.181,-0.0849,-1.38 (inactive),-0.962,-0.369 (inactive),0.0168 (inactive),-2.74 (inactive),-0.109 (inactive),-0.37 (inactive),-0.207 (inactive),-0.605 (inactive),-0.921,0.0808
CC1=C2[C@@H](CCc3ccccc3)OB(O)C[C@@H]2[C@@H]2C(=O)N(Cc3ccccc3)C(=O)[C@@H]2C1,-0.261,-0.351,-0.932,-2.9,-2.4,-0.999,-0.301 (inactive),0.49,0.821,-0.17 (inactive),-0.819,-4.86 (inactive),-0.249 (inactive),-1.71 (inactive),0.118 (inactive),-0.849 (inactive),-0.204 (inactive),-0.225 (inactive),-0.26,-0.193
CCCC=C(CCC)[C@@H](NP(=O)(c1ccccc1)c1ccccc1)c1ccc(-c2ccccc2)cc1,-1.51,-0.933,-1.47,-1.67,-2.96,-4.76,0.74 (inactive),-0.343,-2.36,0.647 (inactive),0.127,2.21 (inactive),-1.16 (inactive),0.23 (inactive),-0.511 (inactive),1.42 (inactive),-0.492 (inactive),0.477 (inactive),-1.72,0.144
COc1cccc(C)c1NC(=O)O[C@H]1[C@H](OC(=O)Nc2ccc3c(c2)OCO3)[C@@H](OC(=O)Nc2ccc3c(c2)OCO3)[C@@H](OC)O[C@@H]1CO,-0.551,-0.271,-1.28,-2.27,-0.815,-0.445,0.925 (inactive),-0.863,-0.0492,-0.315 (inactive),-0.808,1.21 (inactive),-1.06 (inactive),-0.191 (inactive),3.29 (inactive),2.4 (inactive),1.5 (inactive),-0.1 (inactive),-0.939,0.196
[N-]=[N+]=Nc1ccccc1C[C@@]1(C(=O)NCCN2CCOCC2)N=C(c2ccc(OCCCO)cc2)O[C@@H]1c1ccccc1N=[N+]=[N-],-1.96,0.205,-2.04,-2.94,-3.31,-0.112,-0.29 (inactive),-1.26,-1.27,-1 (inactive),-1.02,-3.4 (inactive),-2.12 (inactive),0.322 (inactive),-0.124 (inactive),0.26 (inactive),-0.229 (inactive),-1.02 (inactive),-2.02,0.17
CCOC(=O)C[C@H]1[C@H](OC(=O)c2ccc(C(=O)c3ccccc3)cc2)[C@@H](NC(=O)C2CCCCC2)c2cc(OCCCO)ccc2N1C(=O)c1ccc2ccccc2n1,0.123,0.347,2.23,-0.436,1.31,1.9,1.45 (inactive),0.592,-0.543,-0.0397 (inactive),0.547,-0.108 (inactive),0.491 (inactive),-1.63 (inactive),-0.312 (inactive),0.86 (inactive),0.297 (inactive),0.991 (inactive),0.0839,-0.0141
CCCC=C(CCC)[C@@H](NC(=O)C(C)(C)C)c1ccc(C(=O)OC)cc1,-1.01,-0.886,-0.47,-0.695,-2.08,3.69,-0.614 (inactive),-0.118,-0.459,0.821 (inactive),1.35,1.3 (inactive),-0.0387 (inactive),0.0907 (inactive),0.122 (inactive),1.17 (inactive),-0.187 (inactive),0.0571 (inactive),-0.0244,-0.34
C=CCN1C(=O)[C@]2(CCS(=O)(=O)c3ccccc3)N=C(c3ccc(OCCCO)cc3)O[C@@H]2c2ccccc21,0.776,0.142,0.504,-0.0236,0.716,0.452,1.42 (inactive),-0.156,0.615,-2.52 (inactive),-0.735,0.383 (inactive),-1.36 (inactive),-0.756 (inactive),0.218 (inactive),0.742 (inactive),0.7 (inactive),0.916 (inactive),-1.96,0.0738
COCCCNC(=O)[C@@]1(Sc2ccc(C)cc2)CC(=O)N(C2Cc3ccccc3C2)[C@@H]1c1ccc(CO)cc1,0.771,0.544,-0.603,0.762,-0.204,0.17,-0.137 (inactive),0.445,-1.59,0.491 (inactive),0.183,-0.153 (inactive),0.307 (inactive),-0.277 (inactive),0.779 (inactive),-1.35 (inactive),0.897 (inactive),0.568 (inactive),0.222,-0.0367
COc1cc(NN2C(C(O)c3ccc(N(C)C)cc3)C=CC3C(=O)N(c4ccccc4)C(=O)C32)cc(OC)c1OC (stereo not given),-0.0098,0.808,0.181,-0.0191,-0.889,-0.112,-0.783 (inactive),0.134,-0.0117,-0.815 (inactive),-1.16,0.744 (inactive),-0.581 (inactive),-1.1 (inactive),0.794 (inactive),-0.591 (inactive),-0.0722 (inactive),-1.45 (inactive),-1.46,0.38
CCOC(=O)C[C@H]1[C@H](OC(=O)c2cc3ccccc3oc2=O)[C@@H](NC(=O)c2ccccc2)c2cc(OCCCO)ccc2N1C(=O)c1ccccc1,0.102,1.36,-0.521,-0.836,-2.3,1.23,0.434 (inactive),-0.954,0.185,-0.238 (inactive),-1.3,-1.89 (inactive),0.741 (inactive),-3.31 (inactive),-1.02 (inactive),-0.0038 (inactive),-0.397 (inactive),-0.869 (inactive),-0.171,-0.0559
C=CCOC(=O)[C@@H]1[C@H]2C(=O)O[C@H](c3ccccc3)[C@H](c3ccccc3)N2[C@H](c2ccc(OCCOC(=O)[C@@H]3C[C@@H]4C(=O)N[C@@H](CCCC[N+](C)(C)C)C(=O)N4[C@@H]3c3ccc(O)cc3)cc2)[C@@]12C(=O)Nc1ccc(I)cc12,-0.602,0.751,-0.495,-2.03,-1.7,-1.87,-0.582 (inactive),-0.657,-1.1,0.0416 (inactive),0.945,-0.398 (inactive),-0.596 (inactive),-2.02 (inactive),0.379 (inactive),1.39 (inactive),-0.507 (inactive),-0.809 (inactive),-0.0426,-0.124
CC(C)[Si](C#C[Si](C(C)C)(C(C)C)C(C)C)(O[C@H](c1ccccc1)c1cn(Cc2ccccc2)nn1)C(C)C,-0.491,-0.224,0.732,1.01,0.798,1.63,-0.703 (inactive),0.294,-0.888,1.77 (inactive),0.918,1.6 (inactive),0.869 (inactive),0.367 (inactive),0.0885 (inactive),1.14 (inactive),-0.177 (inactive),0.662 (inactive),1.43,0.0368
CC[C@@H]1O[Si](C(C)C)(C(C)C)c2c1cc(-c1cc(C)c(OC)c(C)c1)nc2-c1ccc(Oc2ccccc2)cc1,-0.472,-0.25,-0.601,0.287,-0.388,-0.557,0.202 (inactive),0.756,0.207,1.69 (inactive),1.41,-0.122 (inactive),0.722 (inactive),-0.148 (inactive),-0.783 (inactive),-0.0894 (inactive),0.48 (inactive),0.424 (inactive),0.51,0.113
CCCC[C@@H]1C[C@H]1[C@@H](NC(=O)c1cccs1)c1ccccc1C(F)(F)F,0.11,-0.556,-0.305,-0.6,-1.72,-2.45,-1.22 (inactive),-0.307,-1.24,-0.462 (inactive),-0.119,0.866 (inactive),-0.186 (inactive),-0.271 (inactive),0.591 (inactive),0.742 (inactive),-0.561 (inactive),-0.469 (inactive),0.276,0.99
CC(C)C(CO)N1C(=O)[C@@H]2C3C(=O)OCCC/C=C\[C@H]3OC23C=CCN(Cn2nnc4ccccc42)C(=O)[C@@H]13 (stereo not given in full),0.225,0.0251,0.0343,1,-0.224,-0.45,-0.529 (inactive),-0.0779,-0.165,0.173 (inactive),0.658,-0.133 (inactive),0.184 (inactive),-1.09 (inactive),0.233 (inactive),-0.0374 (inactive),0.246 (inactive),0.118 (inactive),0.37,-0.0367
